System: Vero E6 infected with SARS-CoV-2
Test: inhibition of SARS-CoV-2 cytopathic effect; higher = more antiviral protection, active = above 15
Details: 48 h

Measured: inhibition of SARS-CoV-2 cytopathic effect

CCOc1ccccc1OC(c1ccccc1)C1CNCCO1 (stereo not given) [reboxetine]
inactive: 1 nM 0.65% | 8.33 nM 1.82% | 100 nM 0.81% | 833.33 nM -0.58% | 10000 nM -1.59%

CCC(C)n1ncn(-c2ccc(N3CCN(c4ccc(OCC5COC(Cn6cncn6)(c6ccc(Cl)cc6Cl)O5)cc4)CC3)cc2)c1=O (stereo not given) [itraconazole]
inactive: 1 nM 2.52% | 8.33 nM 7.17% | 100 nM 2.54% | 833.33 nM -1.78% | 10000 nM -7.27%

N#Cc1c(N)nc(SCC(N)=O)c(C#N)c1-c1ccc(OCC2CC2)cc1
inactive: 1 nM 4.36% | 8.33 nM 2.85% | 100 nM 2.51% | 833.33 nM 10.1% | 10000 nM 12.1%

CC(=O)OCC(=O)[C@@]1(O)[C@@H](C)C[C@H]2[C@@H]3CCC4=CC(=O)C=C[C@]4(C)[C@@]3(F)[C@@H](O)C[C@@]21C [betamethasone-acetate]
inactive: 1 nM -1.36% | 8.33 nM 0.805% | 100 nM 0.555% | 833.33 nM 0.57% | 10000 nM -0.935%

O=C(Nc1ccccc1)OCC(CN1CCCCC1)OC(=O)Nc1ccccc1 (stereo not given) [diperodon]
inactive: 1 nM 0.17% | 8.33 nM -0.37% | 100 nM 0.05% | 833.33 nM -2.3% | 10000 nM -5.11%

N[C@@H](C(=O)O)c1nn[nH]n1 (racemic) [tetrazol-5-yl-glycine-(RS)]
inactive: 1 nM -2.49% | 8.33 nM -1.1% | 100 nM 0.87% | 833.33 nM 1.56% | 10000 nM -1.13%

Cc1c(C2CCN(CCc3ccccc3)CC2)noc1-c1ccc(Cl)cc1
inactive: 1 nM -1.74% | 8.33 nM 5.24% | 100 nM 6.13% | 833.33 nM 4.32% | 10000 nM -5.7%

C#Cc1cccc(Nc2ncnc3cc(OCCOC)c(OCCO)cc23)c1
inactive: 1 nM 2.26% | 8.33 nM -0.66% | 100 nM -2.61% | 833.33 nM -4.18% | 10000 nM -8.66%

CC(C(=O)O)c1cccc(C(=O)c2ccccc2)c1 (stereo not given) [ketoprofen]
inactive: 1 nM -0.91% | 8.33 nM -0.62% | 100 nM -0.91% | 833.33 nM -0.03% | 10000 nM -0.97%

Cc1cccc(C)c1NC(=O)CC12CCCN1CCC2 [pilsicainide]
inactive: 1 nM 0.34% | 8.33 nM 2.77% | 100 nM 4.31% | 833.33 nM 6.65% | 10000 nM -1.57%

CC(C)C(=O)Oc1ccc(CO)cc1[C@H](CCN(C(C)C)C(C)C)c1ccccc1 [fesoterodine]
inactive: 1 nM -1.73% | 8.33 nM -0.18% | 100 nM -0.25% | 833.33 nM -2.34% | 10000 nM 0.84%

CC(C)Oc1cccc(CC(=O)N2CCC[C@](CC[N+]34CCC(c5ccccc5)(CC3)CC4)(c3ccc(Cl)c(Cl)c3)C2)c1
inactive: 1 nM 1.67% | 8.33 nM 0.54% | 100 nM 0.54% | 833.33 nM 4.46% | 10000 nM 1.59%

Nc1ncnc2[nH]nc(Nc3ccc(F)cc3)c12
inactive: 1 nM -2.32% | 8.33 nM -2.2% | 100 nM -2.66% | 833.33 nM -0.59% | 10000 nM -5.26%

Clc1ccc(C(Cn2ccnc2)OCc2c(Cl)cccc2Cl)c(Cl)c1 (stereo not given) [isoconazole]
inactive: 1 nM 0.43% | 8.33 nM 0.08% | 100 nM 1.75% | 833.33 nM 1.3% | 10000 nM -2.37%

CSc1ccc(C(=O)c2[nH]c(=O)[nH]c2C)cc1 [enoximone]
inactive: 1 nM -4.27% | 8.33 nM -5.05% | 100 nM -6.45% | 833.33 nM -4.44% | 10000 nM -2.39%

NC(=O)N1c2ccccc2C=Cc2ccccc21 [carbamazepine]
inactive: 1 nM -2.53% | 8.33 nM -2.53% | 100 nM -0.42% | 833.33 nM -3.09% | 10000 nM -3.17%

CCCNS(=O)(=O)Nc1ncnc(OCCOc2ncc(Br)cn2)c1-c1ccc(Br)cc1 [macitentan]
inactive: 1 nM 0.7% | 8.33 nM -1.57% | 100 nM -0.9% | 833.33 nM 1.28% | 10000 nM 4.76%

Cc1cc(OCC(=O)O)cc(C)c1Cc1ccc(O)c(C(C)C)c1 [sobetirome]
inactive: 1 nM 1.8% | 8.33 nM -0.19% | 100 nM -3.41% | 833.33 nM -2.42% | 10000 nM -2.77%

— the supplement of paper PMC13380429
